Our source for the survival values is PubChem BioAssay AID463173 (ICCB-Longwood Screening Facility, Harvard Medical School, 2010).

The whole screen tested about 52,000 compounds, of which about 4,300 (8.3%) were called active. No stated cut-off is given here; in the data, active means survival mostly below about 52% (no sharp cut-off); inactive means mostly above about 56%. The list comes from a sample in which actives are over-represented; it also holds similar structures and randomly drawn compounds.

The test concerns DeltatarO mutant. Put plainly: S. aureus survival, RN4220 and DeltatarO strains – OD600, teichoic acid synthesis inhibitors, primary screen (AID 463173). The settings on record: S. aureus RN4220 wild type/DeltatarO growth, OD600, 18 h, active compounds read low, screened at 18.75 µg/mL (by protocol).
Take `Cc1cccc(OCCn2c(-c3ccc(Cl)cc3)nc3ccccc3c2=O)c1C`: the survival is 77% (inactive).
With `COc1ccc2c(c1)cc1c(=O)n(CC(=O)NC(C)C)nc(C)n12`, the survival is 78% (inactive).
For the molecule `Cc1ccc(C)c(NC(=O)CSc2ncc3c(n2)-c2ccc(Cl)cc2N(C)S3(=O)=O)c1`, the survival is 74% (inactive).
`Cc1nn2c(=O)cc(COC(=O)c3ccccc3NC(=O)c3ccccc3C)nc2s1`: the survival is 104% (inactive).
For `COc1ccc2c(c1)c1c(c(=O)n(-c3ccc(F)c(Cl)c3)c(=O)n1CC(N)=O)n2C`, the survival is 96% (inactive).
For `O=S(=O)(c1ccccc1)N1CCC(n2cnc3ccccc32)CC1`, the survival was 78% (inactive).
Take `Cc1cc(C)c2c(n1)SCC(=O)N2CC(=O)Nc1ccc(C)c(C)c1`: the survival was 115% (inactive).
Consider `Cc1cccc(CNC(=O)C2CCN(c3nn4cc(-c5ccc(F)cc5)nc4s3)CC2)c1`, for which the survival is 47% (active).
On to `COc1ccc(CNC(=O)Cn2c(=O)nc(-c3ccccc3)c3ccccc32)cc1OC`, for which the survival is 89% (inactive).
For `Cc1cc(C)cc(NC(=O)CSc2cc(C)[nH]c(=O)n2)c1`, the survival is 90% (inactive).
For `Clc1ccccc1OCCSc1nnc(-c2cccs2)o1`, the survival is 43% (inactive).
Turning to `Cc1cc(N2CCN(c3cccc(C)c3C)CC2)n2cnnc2n1`, the survival was 99% (inactive).
As to `O=C(c1ccco1)n1nc(-c2ccc(Cl)cc2)nc1NCc1ccccc1`, the survival was 74% (inactive).
The same measure for `Cc1cc(=O)[nH]c2nnc(SCC(=O)NC(C)(C)C)n12`: 77% (inactive).
Take `Cc1ccc(NC(=O)Nc2ccc3snnc3c2)cc1C`: the survival is 66% (inactive).
The result for `C=C(C)Cn1c(SCC(=O)Nc2ccccc2C)nc2sc3c(c2c1=O)CCCC3` reads 126% (inactive); that for `Cc1ccc(S(=O)(=O)c2cn(CC(=O)Nc3ccc4c(c3)OCO4)c3ccc(F)cc3c2=O)cc1`, 69% (inactive).
The result for `O=C(CSc1ncc(-c2ccccc2)[nH]1)Nc1ccc(Cl)cc1` reads 36% (active); that for `Cc1ccc2oc(-c3cc(NC(=O)CC(C)C)ccc3Cl)nc2c1`, 87% (inactive).
The result for `Cc1ccc(C(=O)n2nc(C)c(S(=O)(=O)N3CCCCCC3)c2C)cc1` reads 91% (inactive).
In the case of `Cn1cnc(S(=O)(=O)N2CCCC(C(=O)Nc3ccc(OC(F)(F)F)cc3)C2)c1` (stereo not given), the survival was 25% (active).
Consider `CCOc1ccc(NS(=O)(=O)c2ccc3[nH]cc(C(=O)N(C)Cc4ccccc4)c(=O)c3c2)cc1`, for which the survival is 6% (active).
Regarding `COc1cccc(NC(=O)CC2NCCNC2=O)c1` (stereo not given), the survival was 84% (inactive).
Turning to `Cc1ccc(-n2nc(C(=O)N3CCN(c4ccccc4)CC3)c(=O)n(C)c2=O)cc1`, the survival was 124% (inactive).
Take `Cc1ccc(-c2nc3n(n2)C(c2ccccc2Cl)C=C(c2ccc(Cl)cc2)N3)cc1` (stereo not given): the survival is 95% (inactive).
With `CCOc1ccc(NC(=O)c2cnn3c2NC(C)=C(C(=O)Nc2ccc(Cl)cc2)C3c2ccc(OC)c(OC)c2)cc1` (stereo not given), the survival was 59% (inactive).
For the molecule `COc1ccc(-c2noc(CCC(=O)N(C)c3cc(Cl)ccc3OC)n2)cc1`, the survival is 26% (active).
Turning to `COc1ccc(C(=O)Nc2nnc(S(=O)(=O)N3CCOCC3)s2)cc1`, the survival was 99% (inactive).
As to `Cc1ccc(N(CC(=O)N2CCN(c3cccc(Cl)c3)CC2)S(=O)(=O)c2c(C)noc2C)cc1`, the survival is 73% (inactive).
As to `Cc1c(C(=O)Nc2cccc(F)c2)sc2nc(-c3cc4ccccc4oc3=O)[nH]c(=O)c12`, the survival is 37% (active).
Take `COC(=O)c1ccccc1NC(=O)N(Cc1ccc(C)cc1)Cc1cccn1-c1nnc(N2CCCC2=O)s1`: the survival was 123% (inactive).
On to `Cc1cc(C)n(C2CC(=O)N(N(C)C)C2=O)n1` (stereo not given), for which the survival is 92% (inactive).
For `Cc1cccc(NC2=NCC(=O)N2Cc2ccccc2)c1`, the survival is 89% (inactive).
Regarding `Cc1ccc(C)c(S(=O)(=O)Nc2ccc3c(c2)CCCN3C(=O)c2cccs2)c1`, the survival was 47% (active).
For the molecule `Nc1ccc(N2CCOCC2)c(N)c1`, the survival was 74% (inactive).
The result for `CCN(CC)S(=O)(=O)c1ccc2oc(C(=O)N(C)Cc3ccccc3)c(C)c2c1` reads 40% (active).
Consider `CCCNC(=O)N1[C@H](c2cccs2)[C@@H](C)C(=O)[C@@H](C)[C@@H]1c1cccs1`, for which the survival was 107% (inactive).
The result for `COc1ccc(NC(=O)CN(C)S(=O)(=O)c2cnc[nH]2)cc1Cl` reads 98% (inactive).
Consider `O=C(NCCCc1ccccc1)c1ccc2c(c1)sc1nc(-c3ccc(F)cc3)cn12`, for which the survival was 44% (active).
For `CCCNC(=O)c1ccc(Cn2c(SCC(N)=O)nc3ccccc3c2=O)cc1`, the survival was 91% (inactive).
With `COc1ccc(NC(=O)c2cc(-c3ccc(F)cc3)no2)cc1OC`, the survival is 71% (inactive).
For the molecule `Cn1cc(S(=O)(=O)c2ccccc2)c(=O)c2cc(F)c(N3CCN(c4ccccc4)CC3)cc21`, the survival was 116% (inactive).
As for `O=C(Cn1ncc2c(Cl)cccc21)NCc1cccc(Cl)c1`, the survival is 110% (inactive).
As to `Cc1ccc(C(=O)CSc2nnc3ccc4ccccc4n23)cc1`, the survival is 60% (inactive).
With `Cc1ccc(NC(=O)CSc2nc3ccc(Br)cc3[nH]2)c(C)c1`, the survival is 42% (active).
With `Cc1nc(N2CCOCC2)c2c(C(=O)N3CCN(c4ccccc4)CC3)c(C)oc2n1`, the survival was 37% (active).
For `Cc1ccc(-c2cc(NC(=O)COc3ccc(Cl)c(C)c3)on2)cc1`, the survival is 86% (inactive).
With `CCCCOc1ccc(C2c3c(oc4ccccc4c3=O)C(=O)N2c2nc(C)c(C(=O)OCC)s2)cc1OC` (stereo not given), the survival was 55% (inactive).
As for `O=C(Nc1cccc(F)c1)c1ccc2c(c1)N(Cc1ccccc1)C(=O)c1ccccc1S2(=O)=O`, the survival is 80% (inactive).
Take `CCOc1ccc(N(CC)C(=O)c2cc3c(s2)-c2ccccc2OC3)cc1`: the survival is 76% (inactive).
Consider `CCOc1no[n+]([O-])c1-c1ccccc1`, for which the survival is 90% (inactive).
As for `Cc1cc(Nc2cccc(Cl)c2)nc2ccc(NC(=O)Cc3cccc(C(F)(F)F)c3)cc12`, the survival is 64% (inactive).
The same measure for `Cn1cc(-c2cc3n(n2)CCC(=O)N3CCCC(=O)NCc2ccc(Cl)cc2)c2ccccc21`: 122% (inactive); for `Cc1ccc(-c2nnc(Nc3cccc(O)c3)c3ccccc23)cc1S(=O)(=O)N1CCN(C)CC1`: 97% (inactive).
The same measure for `CC(=O)c1ccc(S(=O)(=O)Nc2cccc(-c3ccc(N4CCCC4)nn3)c2)cc1`: 89% (inactive); for `CCOC(=O)c1c(NC(=O)c2ccccc2C)sc2c1CCCC2`: 12% (active); for `Cc1noc(/C=C/c2ccco2)c1S(=O)(=O)N1CCC(C(=O)Nc2ccc(F)c(Cl)c2)CC1`: 100% (inactive).
As to `Clc1ccc(CSc2nncn3c2cc2occc23)cc1`, the survival was 47% (inactive).
Consider `Cc1ccc(SCC(=O)Nc2ccc3oc(-c4cccc(Cl)c4)nc3c2)cc1`, for which the survival was 72% (inactive).
For the molecule `CCN(CCCNC(=O)c1cc2cc3cc(OC)ccc3nc2s1)c1ccccc1`, the survival was 53% (active).
The result for `CCn1c(SCC(=O)c2ccccc2)nnc1-c1ccco1` reads 86% (inactive); that for `CCOc1ccc(C2C(=O)N(C3CCCCCC3)CC(=O)N2CCc2ccccc2)cc1OC` (stereo not given), 88% (inactive); that for `COc1ccc(CNC(=O)c2cnn(-c3ccc(OC)cc3)c2C2CCN(C(=O)OC(C)(C)C)CC2)cc1`, 74% (inactive).
On to `COc1ccc(N2CCN(CCCNC(=O)c3ccc4nc(Cc5ccccc5)oc4c3)CC2)cc1`, for which the survival is 93% (inactive).
Turning to `CC(C)Oc1ccc(C(=O)N(Cc2ccco2)Cc2cccs2)cc1`, the survival is 36% (active).
`CC1(c2ccccc2)CC(C)(C)N(C(=O)c2ccccc2Cl)c2ccccc21` (stereo not given): the survival is -4% (active).
`CNC(=O)c1c(NC(=O)c2nc(SCc3ccc(C)cc3)ncc2Cl)sc2c1CCCC2`: the survival was 37% (active).
For `O=C(CCC(=O)N1CC2CCCN2c2ccccc21)NCc1ccc(F)cc1` (stereo not given), the survival was 0% (active).
Consider `CCOc1ccc(NC(=O)CC2C(=O)N(c3cccc(C)c3)C(=O)N2Cc2cccs2)cc1` (stereo not given), for which the survival is 89% (inactive).
On to `Cc1ccc(C)c(NC(=O)CN2C(=O)C3(SCC(=O)N3c3ccc(C)c(C)c3)c3ccccc32)c1` (stereo not given), for which the survival was 80% (inactive).
Regarding `O=C(Cn1c(=O)n(-c2ccccc2Cl)c(=O)c2sc3ccccc3c21)N1CCCC1`, the survival was 80% (inactive).
On to `COc1ccc(N2CC(NC(=O)c3cccs3)CC2=O)cc1` (stereo not given), for which the survival was 89% (inactive).
As for `CC(C)Cn1c(=O)c2ccccc2n2c(CCC(=O)Nc3cccc(Cl)c3)nnc12`, the survival was 88% (inactive).
On to `Cc1ccc(-c2ccc(CCC(=O)O)n2-c2ccc(C)c(Cl)c2)cc1`, for which the survival was 42% (inactive).
`O=C1CN(C(=O)Cc2ccc(F)cc2)C(c2ccccc2)c2cc(Br)ccc2N1` (stereo not given): the survival was 58% (inactive).
The same measure for `COc1ccc(-n2ncc(C(=O)NCCCN3CCCCC3)c2C2CCN(C(=O)OC(C)(C)C)CC2)cc1`: 73% (inactive); for `CCOc1ccc(OCC)c(NC(=O)CN(C)S(=O)(=O)c2ccc3[nH]c(=O)oc3c2)c1`: 85% (inactive); for `CCOC(=O)c1cnc(N2CCN(c3cccc(C)c3C)CC2)c2ccccc12`: 77% (inactive).
Regarding `O=C(NCc1ccccc1Cl)c1ccc(Cn2c(=O)c3cccn3c3cccnc32)cc1`, the survival is 103% (inactive).
In the case of `Cc1ccc(-c2nc(SCC(=O)Nc3cc(C)on3)c3c(=O)n(C)c(=O)n(C)c3n2)cc1`, the survival was 83% (inactive).
Take `CCOC(=O)c1sc2ncn(CC(=O)Nc3ccc(C)cc3Br)c(=O)c2c1C`: the survival is 66% (inactive).
Turning to `Cc1ccc(/C=C/c2onc(C)c2S(=O)(=O)N2CCC(C(=O)N3CCN(c4cc(C)ccc4C)CC3)CC2)cc1`, the survival was 87% (inactive).
On to `COc1ccccc1N1CCN(c2nc3ccc(C)cc3n3nnnc23)CC1`, for which the survival was 128% (inactive).
Take `CNc1ccc(-c2nc(-c3ccccn3)no2)cc1[N+](=O)[O-]`: the survival was 52% (inactive).
Consider `COc1ccc(-c2csc3ncnc(Nc4cccc(OC)c4)c23)cc1`, for which the survival is 69% (inactive).
Regarding `COc1ccc(C)cc1NCc1nnc2n1CCCCC2`, the survival was 20% (active).
As to `COc1ccc(-c2cc(C(N)=O)on2)c(OC)c1`, the survival is 99% (inactive).
Consider `CN(c1ccc(Cl)cc1)S(=O)(=O)c1nnc(NC(=O)c2ccco2)s1`, for which the survival was 62% (inactive).
In the case of `Cc1ccc(C(=O)c2oc3ccccc3c2NC(=O)C(C)Oc2ccccc2Cl)cc1` (stereo not given), the survival was 40% (active).
Regarding `Cc1csc2nc(COC(=O)c3ccccc3NC(=O)c3ccc(F)cc3)cc(=O)n12`, the survival is 55% (inactive).
